The text below walks through data of PubChem BioAssay AID493151 (Sanford-Burnham Center for Chemical Genomics, 2011).

In all, about 1,400 compounds went through this assay and about 860 (61%) were called active. So high a share suggests a set chosen from earlier hits. Only a sample is shown. Unmarked numbers belong to inactive results.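 How the source made its calls: active means inhibition reaching a set limit, 80% of the first screen's cutoff, at 20 µM in any replicate; inactive means the rest.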

The target of this experiment is DNA dC->dU-editing enzyme APOBEC-3A (Homo sapiens) (UniProt P31941). Description: A3A ssDNA deamination blockers, replicate testing – biochemical, single concentration, fluorescence readout, selectivity assay for APOBEC3G inhibitor project, confirmation (AID 493151).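 Further: plate controls were DMSO wells with A3A for no effect and wells lacking A3A enzyme for full effect.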 The note with it: recombinant A3A, ssDNA deaminase UDG fluorescence assay; at 20 µM; hits give high values.
DNA dC->dU-editing enzyme APOBEC-3A (Homo sapiens), sequence (P31941 whole entry, looked up): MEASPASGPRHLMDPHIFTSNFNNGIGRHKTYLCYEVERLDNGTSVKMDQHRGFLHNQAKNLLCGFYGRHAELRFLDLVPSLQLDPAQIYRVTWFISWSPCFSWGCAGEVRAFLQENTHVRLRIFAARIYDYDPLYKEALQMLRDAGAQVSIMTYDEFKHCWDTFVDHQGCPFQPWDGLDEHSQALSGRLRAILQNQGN
In general, inhibition refers to the change of the read-out against control, counted positive when it falls. As for `CC(C)CCOc1ccc(C(=O)C[N+]2(C)CCOCC2)cc1`, the inhibition was 95.7% (active).

As to `CNc1ccc([N+](=O)[O-])cc1C(=O)O`, the inhibition is 0.63%.

For the molecule `CCN(CC)CCCNC(=O)CCn1nc(-c2ccc(Cl)cc2)ccc1=O`, the inhibition is -4.91%.

As to `COc1ccccc1CCNC(=O)C1CCN(C(=O)/C=C/c2ccccc2)CC1`, the inhibition was 36.9% (active).

In the case of `COc1ccc2[nH]c(=O)c(-c3noc(-c4ccc(F)cc4)n3)cc2c1`, the inhibition was 5.11%.

With `O=C1c2oc3ccccc3c(=O)c2C(c2cccc(O)c2)N1c1ccccn1` (centres undefined), the inhibition was -9.88%.

Take `CC1(C)CC(N2CCN(C(c3ccccc3)c3ccccc3)CC2)=CC(=[N+]2CCCCC2)C1`: the inhibition was 58.7% (active).

On to `O=C(CNC1CCCCC1)NCC1(c2ccccc2)CCCC1`, for which the inhibition was 29.8%.

For the molecule `C[N+]1(CC(O)COc2ccccc2)CCN(C(=O)c2ccc([N+](=O)[O-])cc2)CC1` (centres undefined), the inhibition is 74.8% (active).

`Cc1ccc(C2=C/C(=C\c3cccnc3)C(=O)O2)cc1`: the inhibition is 19.7%.

On to `S=C(Nc1cccnc1)Nc1ccccn1`, for which the inhibition is -2%.

As for `CCCCCCCC[n+]1cccc(C(=O)N2c3c(nc(N)[nH]c3=O)NC(C)C2C)c1` (centres undefined), the inhibition was 69.9% (active).

As for `N#Cc1ccccc1CN1C(=O)S/C(=C/c2cccn2-c2cccc(C(=O)O)c2)C1=O`, the inhibition was 53.8% (active).

As to `C[N+]1(CCNC(=O)/C=N/O)CCCCC1`, the inhibition was 73.9% (active).

Turning to `COc1ccc(CNc2nnnn2C)cc1`, the inhibition was -3.03%.

For the molecule `CCNC(=O)COC(=O)CCNC(=O)c1cccc(C)c1`, the inhibition was 25.7% (active).

As for `Cc1snc(SCc2c(F)cccc2Cl)c1C#N`, the inhibition was 30.3%.

With `NS(=O)(=O)c1cc(C(=O)OCC(=O)NNC(=O)c2ccccc2)ccc1Cl`, the inhibition was 8.76%.

`CCOC(=O)c1ccc(NC(=O)CSc2ncccn2)cc1`: the inhibition is 59% (active).

For `O=C(c1ccc(CS(=O)(=O)c2ccccc2)o1)N1CCN(c2ccccc2)CC1`, the inhibition was 31.7% (active).

With `CCCc1nc(-c2cc3cc(C)ccc3[nH]c2=O)no1`, the inhibition was 67.6% (active).

For the molecule `COC(=O)C[n+]1cccc2ccccc21`, the inhibition was 67.4% (active).

As to `CCN1C(=NCCc2cccnc2)N[C@@H](c2ccccc2)[C@H](C(=O)OC)[C@H]1C`, the inhibition is 61.1% (active).

With `COc1ccc(C)cc1NC(=O)CCCN1C(=O)NC(C)(C)C1=O`, the inhibition was 48.1% (active).

Regarding `CC(Oc1ccc(F)cc1)C(=O)Nc1cc(S(=O)(=O)N2CCOCC2)ccc1N1CCN(C)CC1` (centres undefined), the inhibition is 55.2% (active).

In the case of `CC(C)c1ccc(/C=C2\NC(=O)NC2=O)cc1`, the inhibition was 67.7% (active).

Regarding `N#Cc1ncc(C(F)(F)F)cc1Oc1cccnc1`, the inhibition is -4.78%.

As to `CC(=O)Nc1ccc(NC(=O)C2CCCN(S(=O)(=O)c3ccc(Cl)cc3)C2)cc1` (centres undefined), the inhibition is -5.52%.

For `CSc1nnc(-c2ccncc2)n1CCCN1CCCC1=O`, the inhibition is 72.4% (active).

As for `Cc1nnc(N/N=C/c2ccccn2)[nH]c1=O`, the inhibition is -1.88%.

Consider `O=C(N/N=C\c1cccnc1)c1cc(-c2ccccc2)nc2c(Cl)cccc12`, for which the inhibition is -3%.

In the case of `COc1ccc(CCNC(=O)COC(=O)/C=C/c2cccs2)cc1OC`, the inhibition was -7.13%.

`CC1(C)Oc2ccc3ccc(=O)oc3c2/C(=C/NCCO)C1=O`: the inhibition was 71.5% (active).

For the molecule `CS(=O)(=O)c1ccc2c(c1)SC1=NC(=O)/C(=C/c3ccco3)C(=N)N12`, the inhibition is 33.9% (active).

For the molecule `CC[n+]1c(C)n(-c2ccccc2)c2ccc(NC(C)=O)cc21`, the inhibition was 73.8% (active).

For `COc1cccc(NC(C)=[N+](C)CCNS(=O)(=O)c2ccc(Cl)cc2)c1`, the inhibition was 29.4%.

On to `COc1ccc(Cc2nnc(NC(=O)c3ccc(OC)cc3OC)s2)cc1`, for which the inhibition was -9.68%.

Take `CC(=O)Nc1ccc(Nc2cc(C)nc(Nc3ccc(NC(C)=O)cc3)n2)cc1`: the inhibition is 48.6% (active).

In the case of `CSc1nnc(SCc2nc3sc(C(=O)O)c(C)c3c(=O)[nH]2)s1`, the inhibition was 68.9% (active).

For the molecule `Cc1cc(/C=N/NC(=O)CC2(C)OCCO2)c(C)n1-c1ccc(Cl)c(Cl)c1`, the inhibition is 0.39%.

With `CC[n+]1cc(C)ccc1/C=C/c1ccc(N(C)C)cc1`, the inhibition is 58.4% (active).

As for `Cc1cc2c(cc1C)[n+](C)cn2CC(O)COCC1CC=CCC1` (centres undefined), the inhibition was 73.1% (active).

Take `CC(/C=C/c1ccccc1)=N\NC(=O)C1CC1(C)c1ccccc1` (centres undefined): the inhibition was -0.43%.

Take `Cc1csc(SCC(=O)Nc2sccc2C#N)n1`: the inhibition was 0.02%.

For `O=C(CSc1nccc(=O)[nH]1)Nc1ccc(N2CCOCC2)c(Cl)c1`, the inhibition was 18.1%.

Consider `CCN(CC)CCOC(=O)c1ccc(NC(=O)CNC(=O)c2ccccc2)cc1`, for which the inhibition was 2.53%.

As for `CCCN1C2=C(C(=O)CCC2)C(c2ccc(O)c(Br)c2)C2=C1CCCC2=O`, the inhibition was -5.86%.

With `COc1ccccc1-c1noc(CSc2nc(C)cc(=O)[nH]2)n1`, the inhibition is 36.8% (active).

For `C[N+](C)(C)CCNC(=O)c1cc[n+](Cc2ccccc2)c(/C=N/O)c1`, the inhibition was 52.7% (active).

For the molecule `CC1=NN(C(=O)CCc2ccccc2O)C(O)(C(F)(F)F)C1` (centres undefined), the inhibition was 21.4%.

Regarding `CCCCNC(=O)CSc1nc2ccc(NC(=O)CSc3nnc(N)s3)cc2s1`, the inhibition was 49.7% (active).

`CCN1C(=NCC(C)C)N[C@@H](CCc2ccccc2)[C@H](C(=O)NCC(C)C)[C@H]1C`: the inhibition was 37.8% (active).

For the molecule `O=C(CSc1nc2ccccc2c(=O)[nH]1)Nc1nc(-c2ccc(Br)cc2)cs1`, the inhibition is 42.3% (active).

`CCn1c(SCC(=O)Nc2cccc(F)c2)nnc1-c1cc2cc(Br)ccc2o1`: the inhibition is 68.4% (active).

In the case of `CCS(=O)(=O)c1ccc(-c2cccc(NC(=O)c3ccc(Br)o3)c2)nn1`, the inhibition is -5.47%.

For `C=CC1=C(C(=O)O)N2C(=O)[C@@H](NC(=O)/C(=N/OCC(=O)O)c3csc(N)n3)[C@H]2SC1`, the inhibition was 76.3% (active).

Consider `CCN1C(=NCc2ccc(OC)cc2)N[C@@H](CCc2ccccc2)[C@H](C(=O)NCc2ccc(OC)cc2)[C@H]1C`, for which the inhibition was 32.8% (active).

Take `COCCCn1c(Cc2csc(Nc3cccc(Cl)c3)n2)nnc1SCC(=O)OC1CCCCC1`: the inhibition is 72.2% (active).

Regarding `Cc1ccc(CCCOC(=O)C[N+]2(C)CCCCC2)cc1`, the inhibition is 81.4% (active).

As to `N#Cc1ccsc1NC(=O)CN1CCN(S(=O)(=O)c2cc(Cl)ccc2Cl)CC1`, the inhibition is 22.2%.

Turning to `C[N+](C)(CCCCCC[N+](C)(C)CCCN1C(=O)c2cccc3cccc(c23)C1=O)CCCN1C(=O)c2cccc3cccc(c23)C1=O`, the inhibition is 35.2% (active).

Turning to `O=C(Nc1cccc(-c2nc3ccccc3[nH]2)c1)c1ccc(C(=O)Nc2cccc(-c3nc4ccccc4[nH]3)c2)cc1`, the inhibition was 6.82%.

For the molecule `COc1cc(/C=N\Nc2ccc([N+](=O)[O-])cn2)ccc1OCC(=O)O`, the inhibition is 37.7% (active).

Regarding `COC(=O)C1=C(C)N(Cc2ccccc2)C(=NCCCOC(C)C)N[C@H]1c1ccccc1`, the inhibition was 77.1% (active).

As for `Cc1ccc(C(=O)N/N=C\c2cc(Br)c(Br)o2)cn1`, the inhibition is 15.2% (active).

Regarding `C[n+]1ccc(C(=O)NCc2ccccc2)cc1`, the inhibition is 63% (active).

On to `COc1ccc(Br)cc1CN(C)C(=O)C1CC(=O)N(C2CCCC2)C1` (centres undefined), for which the inhibition was 27.6% (active).

Turning to `O=C(COC(=O)c1cnc(Cl)c(Cl)c1)NCc1ccco1`, the inhibition was 19.3% (active).

Consider `COc1ccc(NC(=O)CN(C)C(=O)/C=C/c2cn(Cc3ccccc3)nc2-c2cccnc2)cc1`, for which the inhibition is 30.7%.
